We go through five compounds from PubChem BioAssay.

The structures appear in SMILES notation. Activity calls are given as the source filed them.

For test [1], the system named is Plasmodium falciparum Sir2 (PF13_0152, Sir2A). Put plainly: Plasmodium falciparum Sir2A binding compounds – biochemical, small-molecule microarray, 635 nm fluorescence, primary screen (AID 1098).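 Further: score merges spot fluorescence intensity with its signal-to-noise ratio.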 The following applies: fluorescence 635 nm, higher = more signal.
Test [2] in a line: probe aDKK1 binding to arrayed compounds – biochemical, biotinylated probe, 635/667 nm fluorescence, primary screen (AID 1099).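 Further: score merges 667nm spot fluorescence with signal to noise across triplicate slides.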 Particulars: small-molecule microarray, higher = more signal.
A short description of test [3]: probe aCHRDL2 binding to arrayed compounds – biochemical, biotinylated probe, 635/667 nm fluorescence, primary screen (AID 1100). The following applies: small-molecule microarray, higher = more signal.
Test [4] is described as follows: change in splice reporter luminescence, either direction, cell-based, HEK293, spliceosome inhibition project, primary screen (AID 1101).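 Further: HEK293 cells carrying a splicing-competent luciferase reporter gene; test concentration not given here.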 Particulars: HEK293 splicing luciferase reporter, 24 h, higher = more signal, called active from +8 up or from −8 down.
The target of test [5] is Fibroblast growth factor 10 (Homo sapiens) (UniProt O15520). Put plainly: compounds binding fibroblast growth factor 10 – biochemical, small-molecule microarray, 635 nm fluorescence, primary screen (AID 1102). The following applies: FGF10 binding, fluorescence 635 nm, higher = more signal.
Test [6] concerns glycogen synthase kinase-3 (GSK3A per assay name; protocol says GSK3B). In words: compounds binding glycogen synthase kinase-3 – biochemical, small-molecule microarray, 635 nm fluorescence, GSK3A, primary screen (AID 1103). Further: the record names both GSK3A and GSK3B. Particulars: fluorescence 635 nm, higher = more signal.
The target of test [7] is Epidermal growth factor receptor (Homo sapiens) (UniProt P00533). In words: compounds binding epidermal growth factor receptor – biochemical, small-molecule microarray, 635 nm fluorescence, primary screen (AID 1104).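 Further: score merges 667 nm emission intensity with spot signal to noise over triplicate slides.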 The following applies: EGFR binding, higher = more signal.
Test [8] has as its target Follistatin-related protein 3 (Homo sapiens) (UniProt O95633). In words: compounds binding follistatin-related protein 3 – biochemical, small-molecule microarray, 635 nm fluorescence, primary screen (AID 1105).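 Further: score merges emission near 667 nm and signal to noise per printed spot across three slides.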 The following applies: FSTL3 binding, higher = more signal.
For test [9], the target named is Dickkopf-related protein 1 (Homo sapiens) (UniProt O94907). Put plainly: small molecules binding DKK1 protein – biochemical, small-molecule microarray, 635 nm fluorescence scan, primary screen (AID 1106).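 Further: score merges emission near 667 nm with signal to noise over three replicate slides.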 The following applies: higher = more signal.
In test [10] the test system is Inhibin beta A chain (activin A). In words: small molecules binding activin A – biochemical, small-molecule microarray, 635 nm fluorescence scan, primary screen (AID 1107).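 Further: mouse activin A protein probed at 4.33 µg/mL on printed slides; score merges bound-protein fluorescence near 667 nm with spot signal-to-noise.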 Particulars: INHBA, higher = more signal.
The subject of test [11] is Human papillomavirus type 1a protein E7 (residues 44-93). Put plainly: small molecules binding HPV E7 44-93 – biochemical, small-molecule microarray, residues 44-93, 635 nm fluorescence, primary screen (AID 1108).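 Further: E7 fragment applied at 1 µg/mL in TBST for 1 h at 4 C; score combines spot fluorescence with its signal to noise ratio.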 Particulars: fluorescence 635 nm, higher = more signal.
Test [12] in a line: hepatitis C replication reporter changes, two-sided – Huh7 cells, luciferase reporter, HCV replication inhibitor project, primary screen (AID 1109).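 Further: huh7 hepatoma cells harbouring a luciferase neomycin HCV replicon reporter; luciferase luminescence as measure of HCV replicon replication; test concentration not given here.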 Particulars: Huh7 HCV replicon luciferase reporter, 48 h; higher = more signal.
The target of test [13] is Left-right determination factor 2 (Homo sapiens) (UniProt O00292). In words: small molecules binding LEFTY2 protein – biochemical, small-molecule microarray, 635 nm fluorescence scan, primary screen (AID 1110). The following applies: higher = more signal.
Test [14] concerns the target Calmodulin-1 (Homo sapiens) (UniProt P0DP23). In words: small molecules binding calmodulin-1 with EGTA – biochemical, small-molecule microarray, Cy5-labelled CALM1, profiling panel (AID 1111).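 Further: labelled calmodulin applied in Tris saline Tween buffer holding calcium plus EGTA and DTT.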 The following applies: Cy5-CALM1 binding fluorescence, higher = more signal.
For test [15] the target is unchanged. Put plainly: small molecules binding Ca-loaded calmodulin-1 – biochemical, small-molecule microarray, Cy5-labelled CALM1, plus calcium, artefact control for SMM control-protein annotation, profiling panel (AID 1112).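 Further: score merges spot fluorescence with signal to noise from triplicate slides.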 Particulars: Cy5-CALM1 binding fluorescence, higher = more signal.
The nature of test [16]: probe aWnt5a binding to arrayed compounds – biochemical, biotinylated probe, 635/667 nm fluorescence, primary screen (AID 1113).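 Further: score merges 667 nm fluorescence intensity with signal-to-noise per printed feature.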 The following applies: small-molecule microarray, higher = more signal.
A short description of test [17]: probe aShh binding to arrayed compounds – biochemical, biotinylated probe, 635/667 nm fluorescence, primary screen (AID 1114).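 Further: probe is biotin-labelled aShh protein from a stem cell growth factor screen; measures binding of labelled protein to compounds printed on the slide; score merges feature fluorescence at 667 nm with signal-to-noise.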 Particulars: small-molecule microarray, higher = more signal.
Test [18] can be described thus: probe aNog binding to arrayed compounds – biochemical, biotinylated probe, 635/667 nm fluorescence, primary screen (AID 1115).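 Further: probe is biotinylated aNog protein used at 0.15 µg/mL for 1 h at 4 C; z-score combines 667 nm fluorescence of each spot with its signal to noise.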 Particulars: small-molecule microarray, higher = more signal.
The target in test [19] is Torsin-1A-interacting protein 1 (Homo sapiens) (UniProt Q5JTV8). In words: compound microarray binding of lysate hLAP1 – cell lysate, small-molecule microarray, COS7 lysate, 635/667 nm fluorescence, primary screen (AID 1116). The following applies: 635 nm fluorescence, higher = more signal.
For test [20], the target named is Alpha-bungarotoxin (Bungarus multicinctus) (UniProt P60615). Put plainly: compounds binding labelled alpha-BTX control protein – biochemical, small-molecule microarray, Alexa647 label, 635/667 nm fluorescence, artefact control for SMM control protein annotation, profiling panel (AID 1117). The following applies: alpha-BTX-A647 binding fluorescence, higher = more signal.
Sequence of Alpha-bungarotoxin (Bungarus multicinctus) (P60615 whole entry, looked up): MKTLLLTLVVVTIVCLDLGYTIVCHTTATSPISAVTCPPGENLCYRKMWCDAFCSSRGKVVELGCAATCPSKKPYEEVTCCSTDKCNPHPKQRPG

Sequence of Dickkopf-related protein 1 (Homo sapiens) (O94907 whole entry, looked up): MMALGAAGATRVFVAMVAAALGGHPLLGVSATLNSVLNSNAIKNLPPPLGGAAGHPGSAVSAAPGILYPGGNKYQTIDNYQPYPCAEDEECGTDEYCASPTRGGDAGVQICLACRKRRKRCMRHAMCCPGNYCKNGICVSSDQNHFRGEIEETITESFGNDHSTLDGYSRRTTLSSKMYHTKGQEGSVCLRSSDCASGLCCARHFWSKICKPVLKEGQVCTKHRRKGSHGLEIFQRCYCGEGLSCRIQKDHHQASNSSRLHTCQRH
Sequence of Left-right determination factor 2 (Homo sapiens) (O00292 whole entry, looked up): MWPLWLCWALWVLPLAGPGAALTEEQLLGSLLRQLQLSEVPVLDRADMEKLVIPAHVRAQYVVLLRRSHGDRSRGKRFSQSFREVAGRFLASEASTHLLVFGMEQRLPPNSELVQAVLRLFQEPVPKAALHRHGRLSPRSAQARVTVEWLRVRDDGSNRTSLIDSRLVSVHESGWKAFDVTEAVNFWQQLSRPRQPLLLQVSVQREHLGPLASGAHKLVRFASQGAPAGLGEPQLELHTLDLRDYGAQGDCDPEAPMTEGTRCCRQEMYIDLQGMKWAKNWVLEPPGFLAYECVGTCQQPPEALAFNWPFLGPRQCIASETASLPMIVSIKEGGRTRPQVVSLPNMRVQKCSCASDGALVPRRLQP
Sequence of Torsin-1A-interacting protein 1 (Homo sapiens) (Q5JTV8 whole entry, looked up): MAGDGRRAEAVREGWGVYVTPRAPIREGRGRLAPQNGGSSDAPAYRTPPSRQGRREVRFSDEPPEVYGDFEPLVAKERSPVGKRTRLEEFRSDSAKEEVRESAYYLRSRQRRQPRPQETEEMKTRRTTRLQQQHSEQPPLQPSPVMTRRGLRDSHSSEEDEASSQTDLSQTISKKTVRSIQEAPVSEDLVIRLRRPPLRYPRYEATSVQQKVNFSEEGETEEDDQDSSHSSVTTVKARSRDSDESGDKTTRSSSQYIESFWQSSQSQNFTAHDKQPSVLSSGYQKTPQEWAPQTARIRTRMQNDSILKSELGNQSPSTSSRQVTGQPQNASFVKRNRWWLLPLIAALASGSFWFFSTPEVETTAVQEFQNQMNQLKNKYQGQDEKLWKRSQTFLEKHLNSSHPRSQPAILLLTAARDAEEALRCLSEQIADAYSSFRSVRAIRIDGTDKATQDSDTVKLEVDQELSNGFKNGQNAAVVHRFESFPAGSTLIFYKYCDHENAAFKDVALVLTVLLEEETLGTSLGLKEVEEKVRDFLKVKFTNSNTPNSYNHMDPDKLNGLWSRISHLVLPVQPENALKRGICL
Sequence of Fibroblast growth factor 10 (Homo sapiens) (O15520 whole entry, looked up): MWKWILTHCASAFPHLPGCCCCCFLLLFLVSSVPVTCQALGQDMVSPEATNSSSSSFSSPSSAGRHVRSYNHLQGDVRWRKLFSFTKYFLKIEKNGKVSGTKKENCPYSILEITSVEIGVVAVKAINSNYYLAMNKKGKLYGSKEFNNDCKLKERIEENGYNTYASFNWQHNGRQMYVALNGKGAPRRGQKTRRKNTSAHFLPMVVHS
Sequence of Epidermal growth factor receptor (Homo sapiens) (P00533 whole entry, looked up): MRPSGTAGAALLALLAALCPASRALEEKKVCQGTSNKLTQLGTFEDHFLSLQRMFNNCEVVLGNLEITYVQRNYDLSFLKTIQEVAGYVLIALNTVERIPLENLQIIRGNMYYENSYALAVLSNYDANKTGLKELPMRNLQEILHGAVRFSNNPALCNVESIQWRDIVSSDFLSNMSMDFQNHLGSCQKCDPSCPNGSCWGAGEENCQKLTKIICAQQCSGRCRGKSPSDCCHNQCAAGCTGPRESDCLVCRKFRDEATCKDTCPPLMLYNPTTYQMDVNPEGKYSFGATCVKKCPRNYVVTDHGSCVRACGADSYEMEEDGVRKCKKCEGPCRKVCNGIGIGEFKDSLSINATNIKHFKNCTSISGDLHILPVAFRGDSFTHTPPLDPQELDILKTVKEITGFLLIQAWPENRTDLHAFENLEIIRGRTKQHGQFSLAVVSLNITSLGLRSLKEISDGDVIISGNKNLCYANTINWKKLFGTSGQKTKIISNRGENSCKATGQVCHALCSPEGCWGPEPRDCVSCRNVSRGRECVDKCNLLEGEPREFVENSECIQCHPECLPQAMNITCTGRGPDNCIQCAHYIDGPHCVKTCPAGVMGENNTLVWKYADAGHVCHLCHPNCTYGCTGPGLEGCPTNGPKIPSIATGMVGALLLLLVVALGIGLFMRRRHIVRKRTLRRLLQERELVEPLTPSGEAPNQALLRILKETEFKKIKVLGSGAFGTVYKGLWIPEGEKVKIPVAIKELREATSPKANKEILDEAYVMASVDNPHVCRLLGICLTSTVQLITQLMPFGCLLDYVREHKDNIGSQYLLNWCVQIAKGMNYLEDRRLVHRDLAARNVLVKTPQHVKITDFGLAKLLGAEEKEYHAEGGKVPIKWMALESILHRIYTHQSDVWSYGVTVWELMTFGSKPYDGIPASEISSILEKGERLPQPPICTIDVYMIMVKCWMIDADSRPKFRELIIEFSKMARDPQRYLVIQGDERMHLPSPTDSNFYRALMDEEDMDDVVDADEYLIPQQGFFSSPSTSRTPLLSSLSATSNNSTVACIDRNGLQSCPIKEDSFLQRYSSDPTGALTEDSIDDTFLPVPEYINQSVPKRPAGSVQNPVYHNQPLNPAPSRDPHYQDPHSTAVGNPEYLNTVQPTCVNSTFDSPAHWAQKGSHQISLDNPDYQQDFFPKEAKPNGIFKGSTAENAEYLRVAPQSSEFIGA
Sequence of Follistatin-related protein 3 (Homo sapiens) (O95633 whole entry, looked up): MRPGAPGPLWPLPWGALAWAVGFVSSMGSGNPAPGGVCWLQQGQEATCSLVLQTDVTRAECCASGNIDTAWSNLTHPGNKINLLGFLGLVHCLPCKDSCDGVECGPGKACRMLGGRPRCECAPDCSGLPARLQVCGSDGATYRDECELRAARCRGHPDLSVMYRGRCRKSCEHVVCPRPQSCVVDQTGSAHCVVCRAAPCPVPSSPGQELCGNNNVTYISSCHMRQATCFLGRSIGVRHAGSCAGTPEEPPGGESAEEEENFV

Consider `CN1C(=O)[C@]2(Cc3ccccc3)N=C(c3ccc(OCCCO)cc3)O[C@@H]2c2ccccc21`, for which the composite z-score in test [1] was determined as 1.19; in test [2], 0.566; in [3], 0.913; in test [5], 1.33; in test [6], 1.28; in [7] it was 0.367. Moreover, the composite z-score was found to be 0.459 in [8]; 0.505 in [9]; 1.14 in test [10]; 1.46 in test [11]; 0.235 in [13]; 0.33 in test [14]. The composite z-score in [15] is -0.323; in [16] it was 0.0761; in test [17], 0.0469; in test [18], 0.849; in test [19], 1.3; in [20], 0.51. The z-score in test [4] was -1.18 (inactive); in [12], -1.36.
As for `CN(C)CCCNC(=O)[C@@]1(c2ccc([N+](=O)[O-])cc2)CC(=O)N(C2CCCCC2)[C@@H]1c1ccc(CO)cc1`, the composite z-score in test [1] was 0.762; in [2], 0.0157; in [3] it was 0.759; in test [5] it was -0.105; in [6], -0.148; in test [7], -0.364. For the same compound, the composite z-score was 0.156 in test [8]; -0.236 in test [9]; 1.27 in test [10]; 1.04 in test [11]; -0.419 in test [13]; 0.465 in [14]. Also, the composite z-score was 0.0617 in test [15]; -0.25 in test [16]; -0.408 in test [17]; -0.483 in test [18]; 0.218 in test [19]; 0.8 in test [20]. For the same compound, the z-score in test [4] is 0.315 (inactive); in test [12], -1.77.
Consider `CC(C)(C)OC(=O)CC[C@]1(C(=O)NCC(O)CO)COC(c2ccc(OCCCO)cc2)=N1` (stereo not given in full), for which the composite z-score in test [1] was 0.304; in test [2], 0.747; in [3], 0.788; in test [5] it was 0.145; in test [6], 0.435; in test [7], -0.172. The composite z-score in [8] was -0.952; in test [9], -1.01; in [10] it was 0.173; in test [11], 1.31; in test [13] it was -0.455; in test [14], 1.5. In addition, the composite z-score in test [15] was 0.834; in test [16] it was -0.0512; in test [17], 0.275; in test [18] it was 0.592; in [19] it was 1.7; in [20], 1.88. The z-score is 0.646 (inactive) in test [4] and -0.105 in test [12].
On to `O=C(c1ccccc1)N1Cc2ccccc2[C@@H]2OC(c3ccc(OCCCO)cc3)=N[C@]2(Cc2ccccc2)C1=O`, for which the composite z-score in test [1] amounted to 1.35; in test [2], 0.114; in test [3], 0.431; in test [5] it was 1.24; in [6] it was 1.33; in test [7], 0.444. Moreover, the composite z-score amounted to 1.03 in [8]; 0.0731 in [9]; 0.3 in test [10]; 1.29 in [11]; 0.243 in test [13]; 0.978 in test [14]. The composite z-score in [15] is -0.0808; in test [16] it was 0.0825; in test [17], -0.305; in [18], -0.364; in test [19], 0.215; in test [20] it was 1.19. The z-score in test [4] was -0.0808 (inactive); in test [12] it was -1.58.
On to `CCOC(=O)[C@H]1CC=C2CC1C(=O)N1CCC[C@@H]1[C@@H]2O[Si](C)(C)C(C)(C)C` (stereo not given in full), for which the composite z-score in test [1] is -0.105; in test [2] it was -0.539; in test [3], -1.04; in test [5] it was -0.997; in [6], -1.22; in test [7], -0.265. The composite z-score in [8] was -1.02; in test [9] it was -0.177; in test [10] it was 0.928; in test [11], -0.404; in [13], 0.377; in [14] it was -1.45. The composite z-score was -1.61 in test [15]; -0.237 in test [16]; -0.297 in [17]; 0.14 in test [18]; -0.523 in test [19]; -1.15 in test [20]. Further, the z-score in test [4] was 0.582 (inactive); in test [12], -3.01.
